The source of these data is PubChem BioAssay AID1456 (Vanderbilt High Throughput Screening Facility, 2008).

The whole screen tested about 190,000 compounds, of which about 4,100 (2.2%) were called active. Shown is part of a subset that was picked to be rich in actives. A number with no mark means an inactive call.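 How the source made its calls: active means thallium flux slope and its plate-corrected score both differing from the plate sample mean at a set confidence after two filtering rounds, in either direction; inactive means the rest.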

The target of this assay is Solute carrier family 12 member 5 (Homo sapiens) (UniProt Q9H2X9). Kind of assay: KCC2 cotransporter modulators, thallium flux, primary screen, cell-based, HEK293 KCC2, FluoZin-2 fluorescence, MLSMR (AID 1456).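 On B-score of Tl+ flux slope (higher = more flux/activation; lower = inhibition): slope of fluorescence scaled to starting intensity during 10 to 20 s after thallium.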 The conditions noted are these: KCC2 cells, thallium flux FluoZin-2 fluorescence; at 10 µM.
Chain of Solute carrier family 12 member 5 (Homo sapiens) (Q9H2X9 whole entry, looked up): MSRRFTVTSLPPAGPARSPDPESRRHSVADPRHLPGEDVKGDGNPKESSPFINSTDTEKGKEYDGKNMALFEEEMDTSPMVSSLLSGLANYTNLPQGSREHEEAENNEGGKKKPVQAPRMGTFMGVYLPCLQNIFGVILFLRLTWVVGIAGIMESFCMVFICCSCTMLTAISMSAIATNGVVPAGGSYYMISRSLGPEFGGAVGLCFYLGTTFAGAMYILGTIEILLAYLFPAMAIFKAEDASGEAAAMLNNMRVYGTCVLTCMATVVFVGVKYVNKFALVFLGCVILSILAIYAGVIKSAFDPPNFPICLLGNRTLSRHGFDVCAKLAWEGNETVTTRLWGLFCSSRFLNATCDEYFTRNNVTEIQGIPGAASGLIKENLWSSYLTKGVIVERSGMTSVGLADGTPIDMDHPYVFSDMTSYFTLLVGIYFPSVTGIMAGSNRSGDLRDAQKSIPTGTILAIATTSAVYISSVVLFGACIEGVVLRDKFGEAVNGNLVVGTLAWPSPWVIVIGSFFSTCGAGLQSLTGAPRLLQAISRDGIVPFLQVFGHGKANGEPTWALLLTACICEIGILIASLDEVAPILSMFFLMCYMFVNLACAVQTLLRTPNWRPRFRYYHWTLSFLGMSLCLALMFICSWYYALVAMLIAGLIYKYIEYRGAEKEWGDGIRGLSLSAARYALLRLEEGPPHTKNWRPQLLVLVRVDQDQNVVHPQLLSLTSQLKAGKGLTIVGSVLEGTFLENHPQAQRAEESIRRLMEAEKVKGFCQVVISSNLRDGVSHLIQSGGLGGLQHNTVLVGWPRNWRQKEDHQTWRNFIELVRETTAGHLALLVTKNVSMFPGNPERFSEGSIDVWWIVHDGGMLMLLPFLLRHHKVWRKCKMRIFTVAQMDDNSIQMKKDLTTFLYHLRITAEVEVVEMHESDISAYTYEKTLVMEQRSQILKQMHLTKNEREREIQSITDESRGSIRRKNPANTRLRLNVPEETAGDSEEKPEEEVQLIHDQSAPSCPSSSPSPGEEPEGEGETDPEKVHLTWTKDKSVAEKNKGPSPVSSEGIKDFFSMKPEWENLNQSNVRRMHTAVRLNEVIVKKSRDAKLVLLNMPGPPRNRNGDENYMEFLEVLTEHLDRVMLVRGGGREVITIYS
Consider `COC(=O)CNc1nc(Cl)nc(N2CCC(C)CC2)n1`, for which the B-score of Tl+ flux slope (higher = more flux/activation; lower = inhibition) was 0.436. For `S=C(NN=C1CCN(Cc2ccccc2)CC1)NC1CCCCC1`, the B-score of Tl+ flux slope (higher = more flux/activation; lower = inhibition) is -3.5 (active). With `Cc1cc(C)n(-c2nc(SCC(=O)N3CCCC3)c3c4c(sc3n2)CCCC4)n1`, the B-score of Tl+ flux slope (higher = more flux/activation; lower = inhibition) was 0.509. Then `Cc1cccc(-n2cnc(C(=O)NNC(=S)Nc3ccccc3)c2)n1`, with -1.44; and `O=C(Nc1ccccc1)Nc1ccc(C(F)(F)F)cn1`, with 0.765. As to `O=C(CNC(=O)c1ccco1)OCC(=O)c1ccccc1`, the B-score of Tl+ flux slope (higher = more flux/activation; lower = inhibition) was 7.3 (active). Under `CCOC(=O)CC1C(=O)NCCN1c1nc2c(C)cccn2c(=O)c1/C=C1\SC(=S)N(C(C)CC)C1=O` (stereo not drawn) stands “inactive”; under `CC(CO)(CO)NC(=O)c1ccc(=O)[nH]n1`, -0.424. As to `CCOC(=O)c1cccnc1NC(=O)c1ccncc1`, the B-score of Tl+ flux slope (higher = more flux/activation; lower = inhibition) was 0.477. For `COC(=O)c1c(C)oc(C)c1S(=O)(=O)NCc1ccc(Cl)cc1`, the B-score of Tl+ flux slope (higher = more flux/activation; lower = inhibition) is -0.208. Then `Cc1cc(C)nc(SCc2cn3c(C)cc(C)nc3n2)n1`, with -0.647; and `Cc1cc(N)n(-c2ccc(S(=O)(=O)N3CCCC3)cc2[N+](=O)[O-])n1`, with -0.0325. As for `O=C(c1cc(-c2ccc(O)cc2)on1)N1CCCc2ccccc21`, the B-score of Tl+ flux slope (higher = more flux/activation; lower = inhibition) is -2.96 (active). For `Cc1ccc(SCc2c(C(=O)N/N=C/C3CC=CCC3)nnn2-c2nonc2N)cc1` (stereo not drawn), the B-score of Tl+ flux slope (higher = more flux/activation; lower = inhibition) is -0.374.

With `CC(NC(=S)Nc1ccccc1)C(c1cccs1)N1CCOCC1` (stereo not drawn), the B-score of Tl+ flux slope (higher = more flux/activation; lower = inhibition) was 0.588. As for `N#Cc1nc(-c2ccc(OCc3ccccc3)cc2)oc1NCCCN1CCOCC1`, the B-score of Tl+ flux slope (higher = more flux/activation; lower = inhibition) was 0.37. As for `CCOC(=O)c1cnc(COc2ccccc2Cl)[nH]c1=O`, the B-score of Tl+ flux slope (higher = more flux/activation; lower = inhibition) is 1.26. Then `O=C(O)C(NS(=O)(=O)c1cccc2nsnc12)c1ccccc1` (stereo not drawn), with 0.0778; and `O=C(NCCCn1ccnc1)C(=O)NCC1OCCN1S(=O)(=O)c1cc(F)ccc1F` (stereo not drawn), with -0.0662; and `C/C(=N\NC(=O)c1cccnc1)c1ccc(-n2ccnc2)cc1`, with 0.898.

For the compound `O=C(Nc1ccc(N2CCN(C(=O)c3ccccc3)CC2)c(Cl)c1)c1cccnc1`, the B-score of Tl+ flux slope (higher = more flux/activation; lower = inhibition) is 1.08. On to `COc1cccc(CC(=O)Nc2ccc(-c3csc(C)n3)cc2)c1`, for which the B-score of Tl+ flux slope (higher = more flux/activation; lower = inhibition) was -1.35. Then `CN(C)c1nc(=Nc2cccc(Cl)c2)ss1`, with 87 (active).

As to `O=C(/C=C/c1cccc([N+](=O)[O-])c1)NCCSCc1ccco1`, the B-score of Tl+ flux slope (higher = more flux/activation; lower = inhibition) is 0.313.

`S=c1ccc2ccccc2[nH]1`: the B-score of Tl+ flux slope (higher = more flux/activation; lower = inhibition) is 29.1 (active).

On to `CC(C)N1C(=O)C2C(C(=O)NC3CCCCC3)C3C=CC2(O3)C1C(=O)NC1CCCC1` (stereo not drawn), for which the B-score of Tl+ flux slope (higher = more flux/activation; lower = inhibition) is -0.424. Consider `S=c1nc(C23CC4CC(CC(C4)C2)C3)nc2sccn12`, for which the B-score of Tl+ flux slope (higher = more flux/activation; lower = inhibition) was 2.46. As for `CCOc1ccc(-c2n[nH]c(=S)n2/N=C/c2cc3c(cc2[N+](=O)[O-])OCO3)cc1`, the B-score of Tl+ flux slope (higher = more flux/activation; lower = inhibition) was 0.939.

Turning to `Cc1cc(C)cc(N(CC(=O)NCCSCc2ccco2)S(C)(=O)=O)c1`, the B-score of Tl+ flux slope (higher = more flux/activation; lower = inhibition) is -0.0202. Under `O=c1c2ccccc2nc2n1C1(CCCCC1)Cc1ccccc1-2` stands -0.241; under `CCOc1cccc(/C=N/N2C(=O)CSC2=S)c1O`, 5.34 (active).

As for `CN(C(=O)CSc1nnc(-c2c[nH]c3ccccc23)o1)C1CCS(=O)(=O)C1` (stereo not drawn), the B-score of Tl+ flux slope (higher = more flux/activation; lower = inhibition) is -0.897.

As to `COc1ccc(N2C(=O)CC(Nc3ccc(F)cc3)C2=O)c([N+](=O)[O-])c1` (stereo not drawn), the B-score of Tl+ flux slope (higher = more flux/activation; lower = inhibition) was -1.31. Then `S=c1[nH]nc(CSCc2ccc(Cl)cc2Cl)n1-c1ccccc1`, with 38.3 (active); and `O=C(Nc1ccccc1)/C(=C/c1ccc([N+](=O)[O-])cc1)NC(=O)c1ccccc1`, with 0.951.

For the compound `Cc1nnc(Nc2ccccc2F)s1`, the B-score of Tl+ flux slope (higher = more flux/activation; lower = inhibition) is -0.881. Under `O=C(CN1CCN(C/C=C/c2ccccc2)CC1)Nc1ccc(F)cc1F` stands 0.952; under `Cn1c(CCCOc2ccc(Cl)cc2Cl)n[nH]c1=S`, -7.28 (active). Then `O=C(Nc1ccccc1)c1ccc2c(c1)OCO2`, with 1.15; and `O=C(CCn1nnc2ccccc2c1=O)N[C@@H](Cc1c[nH]c2ccccc12)C(=O)O`, with 0.807. Consider `O=C(NNC(=O)c1csc(-c2cccnc2)n1)Nc1ccc(Cl)cc1`, for which the B-score of Tl+ flux slope (higher = more flux/activation; lower = inhibition) was -0.334. Then `COc1ccc2c(c1)c1ncn(Cc3ccccn3)c(=O)c1n2C`, with -0.189; and `O=C(Nc1ccccc1F)C1C2C=CC3(O2)C1C(=O)N(c1cccnc1)C3C(=O)NC1CCCCC1` (stereo not drawn), with -6.39 (active); and `O=C(CN1C(=O)/C(=C/c2ccccc2F)Sc2ccccc21)NCc1cccnc1`, with -1.86. Turning to `O=C(c1cn(-c2ccccc2)nc1-c1cc2ccccc2oc1=O)N1CCOCC1`, the B-score of Tl+ flux slope (higher = more flux/activation; lower = inhibition) was -0.172. On to `COC(=O)CSc1nc(C2CC2)nc2ccccc12`, for which the B-score of Tl+ flux slope (higher = more flux/activation; lower = inhibition) is -0.171. As to `S=C(NCCc1ccccc1)N1CCn2cccc2C1c1ccncc1` (stereo not drawn), the B-score of Tl+ flux slope (higher = more flux/activation; lower = inhibition) was -2.41. For `O=C(COC(=O)CNC(=O)c1ccco1)Nc1ccc(F)cc1`, the B-score of Tl+ flux slope (higher = more flux/activation; lower = inhibition) is 0.652. On to `COc1ccc(C(=O)Nc2cccc(S(C)(=O)=O)c2)cc1`, for which the B-score of Tl+ flux slope (higher = more flux/activation; lower = inhibition) is -0.0335. With `COC(=O)[C@H](C)[C@H]1C[C@]1(C)[C@H](NC(=O)OCc1ccccc1)c1ccccc1`, the B-score of Tl+ flux slope (higher = more flux/activation; lower = inhibition) was 2.81. Then `N#CCc1ccc(OC(=O)c2cccnc2)cc1`, with 0.815. Turning to `Cn1cc(S(=O)(=O)NC(c2ccccc2)c2ccccc2)c(=O)n(C)c1=O`, the B-score of Tl+ flux slope (higher = more flux/activation; lower = inhibition) is 1.52. For `CC1=C(C(N)=O)C(c2ccc3c(c2)OCO3)n2nc(-c3cccc(C)c3)nc2N1` (stereo not drawn), the B-score of Tl+ flux slope (higher = more flux/activation; lower = inhibition) was -0.546.

Turning to `CCOCC(=O)Nc1ncc(S(=O)(=O)c2ccc([N+](=O)[O-])cc2)s1`, the B-score of Tl+ flux slope (higher = more flux/activation; lower = inhibition) is -0.205. Regarding `CC(=O)N1CCC(N(C(=O)Nc2ccc(Cl)cc2)C(C)C)CC1`, the B-score of Tl+ flux slope (higher = more flux/activation; lower = inhibition) is 0.402. With `CCN(CC)CCn1c(=S)[nH]c2ncccc2c1=O`, the B-score of Tl+ flux slope (higher = more flux/activation; lower = inhibition) is 0.847. Under `CNC(=O)c1csc(Cc2c(Cl)sc3ccc(Cl)cc23)n1` stands -0.799; under `COc1ccc(/C=N/NS(=O)(=O)c2ccc(NC(C)=O)cc2)cc1`, 0.538.
